This passage reports AC50 and outcome results from PubChem BioAssay (EPA / NIEHS).

The test system of test [1] is turtle Estrogen Receptor (ERa), gene 101933533. Briefly: ATG_trERa_XSP2: Attagene TRANS-FACTORIAL Multi-Species (XSP2) HepG2 Assay for turtle Estrogen Receptor (ERa) (AID 2283812).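 Note: human HepG2 liver cells transiently expressing turtle ERa-Gal4 chimeric receptor; actives raise reporter signal above DMSO so AC50 reflects agonist activity.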 The protocol: ATG_XSP2_multi-species_TRANS is a cell-based, multiplexed assay created by modifying the existing Attagene TRANS-FACTORIAL system to include a panel of nuclear receptors from some or all the following species: human (Homo sapiens), mouse (Mus musculus), frog (Xenopus laevis), zebrafish (Danio rerio), chicken (Gallus gallus), and turtle (Chrysemys picta). The ECOTOX-FACTORIAL format uses HepG2, a human liver cell line, with measurements taken at 24 hours after chemical dosing in a 24-well plate. Xsp2 included 3 nM 6-alpha-fluorotestosterone and 1.5 nM norgestrel to stimulate the androgen receptor.ATG_trERa_XSP2 is one of 29 assay components measured or calculated from the ATG_XSP2_multi-species_TRANS assay. It is designed to make measurements of mRNA induction, a form of inducible reporter, as detected with fluorescence intensity signals by Reverse transcription polymerase chain reaction (RT-PCR) and Capillary electrophoresis technology.The assay endpoint ATG_trERa_XSP2 was analyzed in the positive analysis fitting direction relative to DMSO as the negative control and baseline of activity. Using a type of inducible reporter, measures of mRNA for gain-of-signal activity can be used to understand the reporter gene at the transcription factor-level as they relate to the gene ER. Furthermore, this assay endpoint can be referred to as a primary readout, because this assay has produced multiple assay endpoints where this one serves a reporter gene function. To generalize the intended target to other relatable targets, this assay endpoint is annotated to the nuclear receptor intended target family, where the subfamily is steroidal.
Human liver HepG2 cells are transiently transfected with multiple reporter transcription units (MRTUs) in 6-well plates using FuGene 6 reagent (Roche; 3 ml FuGene/1 mg DNA). The MRTU constructs are regulated by a cis-regulating element (promoter). […] A major difference between the CIS and TRANS system is that in CIS activities of endogenous TFs are measured, whereas the TRANS assay evaluates changes in activities of exogenous, chimeric NR-Gal4 proteins. […] At the end of 24 hour incubation, total RNA was isolated using TriZol reagent (Invitrogen). The isolated RNA is then reverse-transcribed using oligo(dT) primer and Mo-MLV reverse transcriptase (Invitrogen) with DNAse I (Ambion) treatment for 30 min. […] The fragments were purified using Qiaquick PCR columns (Qiagen), analyzed on an ABI 3130xL genetic analyzer (Applied Biosystems) with peak positions identified by using a set of X-rhodamine (ROX)-labeled MapMarker1000 molecular weight standards (BioVentures). […]

Test [2] concerns the target human Thyroid hormone Receptor beta (TRb), THRB (gene 7068) (UniProt P10828). Briefly: ATG_hTRb_XSP1: Attagene TRANS-FACTORIAL Multi-Species (XSP1) HepG2 Assay for human Thyroid hormone Receptor beta (TRb) (AID 2283808). The method, boiled down:
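Readout is reporter mRNA induction measured by RT-PCR, fluorescent labelling and capillary electrophoresis, fitted upward relative to DMSO. Transiently transfected human HepG2 cells expressing NR-Gal4 chimeras were dosed for 24 h, medium containing 3 nM 6-alpha-fluorotestosterone.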

Test [3] is described as follows: ATG_XTT_Cytotoxicity_XSP1: Cytotoxicity Assessment in the Attagene TRANS-FACTORIAL Multi-Species (XSP1) HepG2 Assay (AID 2283810). The method, boiled down:
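XTT viability readout taken at 24 hours post-dosing in HepG2 liver cells co-treated with 3 nM 6-alpha-fluorotestosterone. Signal loss relative to DMSO controls reflects cytotoxicity.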

Test [4] can be described thus: ATG_M_06_XSP2: Attagene TRANS-FACTORIAL Multi-Species (XSP2) HepG2 Assay for M06 Transcription Factor (Internal Marker) (AID 2283811).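 Note: internal background marker reporter mRNA measured by RT-PCR and capillary electrophoresis; hits are increases in signal above the DMSO baseline.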 The method, boiled down: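 Internal-marker reporter transcript, quantified by RT-PCR, 6-FAM labelling, HpaI digestion and capillary electrophoresis, 24 hours after dosing transfected HepG2 cells with 3 nM 6-alpha-fluorotestosterone and 1.5 nM norgestrel present; DMSO baseline.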

Test [5] in a line: ATG_M_19_XSP1: Attagene TRANS-FACTORIAL Multi-Species (XSP1) HepG2 Assay for M19 Transcription Factor (Internal Marker) (AID 2283798). The method, boiled down:
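Readout is reporter mRNA induction quantified via RT-PCR, 6-FAM labeling, HpaI digestion and capillary electrophoresis, fitted in the positive direction versus DMSO baseline. Transfected HepG2 cells exposed 24 h, medium including 3 nM 6-alpha-fluorotestosterone.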

The nature of test [6]: ATG_M_32_XSP1: Attagene TRANS-FACTORIAL Multi-Species (XSP1) HepG2 Assay for M32 Transcription Factor (Internal Marker) (AID 2283799). The method, boiled down:
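Reporter transcripts from the M32 internal-control unit measured by RT-PCR, FAM labelling, HpaI digestion and capillary electrophoresis after 24 h compound exposure of transfected HepG2, 3 nM 6-alpha-fluorotestosterone included; DMSO baseline, positive-direction fit.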

The test system of test [7] is zebrafish Peroxisome Proliferator-activated Receptor gamma (PPARg), gene 557037. Nature of the test: ATG_zfPPARg_XSP1: Attagene TRANS-FACTORIAL Multi-Species (XSP1) HepG2 Assay for zebrafish Peroxisome Proliferator-activated Receptor gamma (PPARg) (AID 2283801). On the procedure: (§1) ATG_XSP1_multi-species_TRANS is a cell-based, multiplexed assay created by modifying the existing Attagene TRANS-FACTORIAL system to include a panel of nuclear receptors from some or all the following species: human (Homo sapiens), mouse (Mus musculus), frog (Xenopus laevis), zebrafish (Danio rerio), chicken (Gallus gallus), and turtle (Chrysemys picta). The ECOTOX-FACTORIAL format uses HepG2, a human liver cell line, with measurements taken at 24 hours after chemical dosing in a 24-well plate. Xsp1 included 3 nM 6-alpha-fluorotestosterone to partially stimulate the androgen receptor.ATG_zfPPARg_XSP1 is one of 29 assay components measured or calculated from the ATG_XSP1_multi-species_TRANS assay. It is designed to make measurements of mRNA induction, a form of inducible reporter, as detected with fluorescence intensity signals by Reverse transcription polymerase chain reaction (RT-PCR) and Capillary electrophoresis technology.The assay endpoint ATG_zfPPARg_XSP1 was analyzed in the positive analysis fitting direction relative to DMSO as the negative control and baseline of activity. […] Furthermore, this assay endpoint can be referred to as a primary readout, because this assay has produced multiple assay endpoints where this one serves a reporter gene function. […]

Test [8] has as its target Nuclear receptor subfamily 1 group I member 2 (Mus musculus) (UniProt O54915). Nature of the test: ATG_mPXR_XSP1: Attagene TRANS-FACTORIAL Multi-Species (XSP1) HepG2 Assay for mouse Pregnane X Receptor (PXR) (AID 2283803). The method, boiled down:
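Transiently transfected HepG2 cells expressing a receptor-Gal4 chimera drive a GAL4-UAS reporter; 3 nM 6-alpha-fluorotestosterone included. Reporter mRNA read 24 h post-dose by RT-PCR and capillary electrophoresis; gain of signal relative to DMSO.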

Test [9] relates to turtle Thyroid Hormone Receptor, alpha (TRa), gene 101949057. Nature of the test: ATG_trTRa_XSP1: Attagene TRANS-FACTORIAL Multi-Species (XSP1) HepG2 Assay for turtle Thyroid Hormone Receptor, alpha (TRa) (AID 2283806). The method, boiled down: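 After 24 h chemical exposure, reporter transcripts were measured by RT-PCR with fluorescent primer extension, HpaI digestion and capillary electrophoresis. Cells were transiently transfected HepG2 expressing exogenous NR-Gal4 chimeras; medium contained 3 nM 6-alpha-fluorotestosterone; fitted upward relative to DMSO.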

The target of test [10] is zebrafish Thyroid Hormone Receptor beta (TRb), thrb (gene 30607) (UniProt Q9PVE4). Briefly: ATG_zfTRb_XSP1: Attagene TRANS-FACTORIAL Multi-Species (XSP1) HepG2 Assay for zebrafish Thyroid Hormone Receptor beta (TRb) (AID 2283809). On the procedure:
as §1, with “receptor.ATG_zfTRb_XSP1” for “receptor.ATG_zfPPARg_XSP1”, “ATG_zfTRb_XSP1” for “ATG_zfPPARg_XSP1”

Values joined by “and” are separate entries in the source; they are usually repeats but may differ in a detail not shown here. Equal values may be shown once. Records with an inconclusive call do not appear. The source holds several records for some structures; these can differ, active in one and inactive in another. Active and inactive are the calls of the source. Rule for the calls: active = hit-call score of the fitted dose curve at least 0.9, where 1 is the maximum; inconclusive = response in the unintended direction; inactive = score below 0.9.

Sequence of human Thyroid hormone Receptor beta (TRb), THRB (gene 7068) (P10828 whole entry, looked up, the tested form may be a part): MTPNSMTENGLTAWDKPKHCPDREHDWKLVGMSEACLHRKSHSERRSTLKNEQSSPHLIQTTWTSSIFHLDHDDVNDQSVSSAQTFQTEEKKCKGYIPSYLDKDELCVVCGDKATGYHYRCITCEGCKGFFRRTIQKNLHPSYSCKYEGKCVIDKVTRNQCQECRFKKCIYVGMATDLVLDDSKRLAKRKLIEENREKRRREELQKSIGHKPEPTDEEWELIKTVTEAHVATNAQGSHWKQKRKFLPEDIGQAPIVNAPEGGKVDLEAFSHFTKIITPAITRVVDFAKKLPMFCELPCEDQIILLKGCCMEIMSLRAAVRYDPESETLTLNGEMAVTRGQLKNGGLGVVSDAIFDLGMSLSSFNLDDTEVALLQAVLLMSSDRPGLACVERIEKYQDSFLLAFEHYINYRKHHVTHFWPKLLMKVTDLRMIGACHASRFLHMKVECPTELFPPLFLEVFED
Sequence of zebrafish Thyroid Hormone Receptor beta (TRb), thrb (gene 30607) (Q9PVE4 whole entry, looked up): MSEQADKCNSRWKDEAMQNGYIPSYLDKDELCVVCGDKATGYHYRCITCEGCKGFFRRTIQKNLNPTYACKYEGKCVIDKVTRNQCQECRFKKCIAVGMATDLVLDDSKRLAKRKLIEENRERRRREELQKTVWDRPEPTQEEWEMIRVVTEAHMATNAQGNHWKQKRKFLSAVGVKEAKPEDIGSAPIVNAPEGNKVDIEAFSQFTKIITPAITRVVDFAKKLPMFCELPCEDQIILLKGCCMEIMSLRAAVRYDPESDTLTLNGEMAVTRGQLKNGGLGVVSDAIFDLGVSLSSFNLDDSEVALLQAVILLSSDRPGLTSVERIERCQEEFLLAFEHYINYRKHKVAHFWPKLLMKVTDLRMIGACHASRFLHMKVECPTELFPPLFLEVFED
Sequence of Nuclear receptor subfamily 1 group I member 2 (Mus musculus) (O54915 whole entry, looked up, the tested form may be a part): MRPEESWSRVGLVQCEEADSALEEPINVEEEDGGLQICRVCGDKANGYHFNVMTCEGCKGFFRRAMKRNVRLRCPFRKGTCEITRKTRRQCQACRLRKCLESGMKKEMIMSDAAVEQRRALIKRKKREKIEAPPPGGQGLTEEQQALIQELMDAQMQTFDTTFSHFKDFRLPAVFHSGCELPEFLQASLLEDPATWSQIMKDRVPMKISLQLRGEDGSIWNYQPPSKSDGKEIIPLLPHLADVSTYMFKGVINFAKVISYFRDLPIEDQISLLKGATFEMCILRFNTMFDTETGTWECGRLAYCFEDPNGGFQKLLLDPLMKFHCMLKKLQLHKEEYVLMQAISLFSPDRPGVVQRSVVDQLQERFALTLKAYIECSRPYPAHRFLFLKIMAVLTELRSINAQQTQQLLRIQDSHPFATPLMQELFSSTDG

Regarding `CCCCCCCCCCCCN`, the AC50 in test [1] was 44.3 µM (active).
In the case of `CN(CCOc1ccc(CC2SC(=O)NC2=O)cc1)c1ccccn1` (stereo not given), the compound was called inactive in [2], in [3] and in test [4].
Turning to `O=C(Oc1ccccc1)c1ccc(O)cc1`, in test [1], the half-maximal activity concentration (AC50) is 30.6 µM (active) and the compound was classed as inactive.
For the compound `CN(C)C(=N)N=C(N)N`, the compound was classed as inactive in test [5], in test [6], in [7], in test [9], in test [10] and in test [3]. Besides, the AC50 in test [8] is 64.4 µM (active).
Consider `O=c1cc(-c2ccccc2)oc2cc(O)cc(O)c12`, for which the result in [4] was inactive. Further, the AC50 in [1] was 9.68 µM (active) and 2.6 µM (active).

Broadly, the AC50 is the midpoint of the concentration-response curve, whichever way the signal moves.
